In PubChem BioAssay (EPA / NIEHS):
Inconclusive results are not listed. Calls of active or inactive are those of the source. Rule for the calls, unless noted: active = hit-call score of the fitted dose curve at least 0.9, where 1 is the maximum; inactive = score below 0.9.

Columns and labels:
[1] = CCTE_Mundy_HCI_Cortical_NOG_BPCount: CCTE's Neurite Outgrowth Assay in rat cortical cells for Branch Point Count, Mundy Lab (AID 2284237);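 for AC50: branch points counted about two days after chemical exposure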
Summary of the method: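 Measured 50.33 h after dosing, this morphology endpoint uses rat primary cortical cultures labelled for betaIII-tubulin. Branch points are quantified by high-content imaging, with DMSO as negative control and baseline.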

[2] = CCTE_Mundy_HCI_hNP1_Casp3_7: CCTE's Caspase-Glo 3/7 Assay in human neuroprogenitor cells for Apoptosis, Mundy Lab (AID 2284240)
Summary of the method: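 Neuroepithelial-lineage stem cells from WA09 embryonic cells were treated with chemicals after 40–44 h of culture. Twenty-four hours later, caspase-3/7 activation was detected luminescently after a 30 min room-temperature reagent step, with DMSO as baseline.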

[3] = CCTE_Mundy_HCI_hNP1_CellTiter: CCTE's Cell Titer-Glo 2 Assay in human neuroprogenitor cells for Viability, Mundy Lab (AID 2284241; active = hit-call score of the fitted dose curve at least 0.9, where 1 is the maximum)
Summary of the method: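 Measures ATP content in human neural progenitors derived from WA09 embryonic cells. Read-out at 26.5 hours after dosing, with DMSO serving as the negative control and baseline.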

[4] = IUF_NPC2c_oligodendrocyte_migration_120hr: Leibniz Research Institute for Environmental Medicine (IUF) 120-hour Neural Progenitor Cell Migration Assay for Oligodendrocyte Migration (NPC2c) (AID 2284297);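 note: O4-positive oligodendrocyte migration distance divided by radial glia migration distance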
Summary of the method: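 Using fetal brain neural progenitor spheres differentiating in N2 medium at 37C, compounds were present for 120 h. Oligodendrocyte migration distance, normalized to radial glia migration, was measured from imaged O4 staining.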

[5] = IUF_NPC2a_radial_glia_migration_120hr: Leibniz Research Institute for Environmental Medicine (IUF) 120-hour Neural Progenitor Cell Migration Assay for Radial Glia Migration (NPC2a) (AID 2284298)
Summary of the method: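 Exposure of 0.3 mm primary hNPC spheres runs day 0 to 120 h with a half-volume medium change at day 3. Fixed cells get Hoechst staining; high-content analysis of nuclear positions yields radial glia migration distance per well, compared against DMSO controls.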

[6] = IUF_NPC2a_radial_glia_migration_72hr: Leibniz Research Institute for Environmental Medicine (IUF) 72-hour Neural Progenitor Cell Migration Assay for Radial Glia Migration (NPC2a) (AID 2284299)
Summary of the method: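 Single 0.3 mm neurospheres were plated per well in N2 differentiation medium and exposed from the start of differentiation. After 72 hours, brightfield images were taken and radial glia migration from the sphere core edge was measured manually in four directions, averaged per well.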

[7] = read-out: Collagen I, COL1A1 (gene 1277); test: BSK_MyoF_CollagenI: BioMAP Diversity Plus: MyoF Assay for Collagen I Biomarker Activity (AID 2284238); conditions: primary human lung fibroblasts
Summary of the method: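 Measured by ELISA: Collagen I from human lung fibroblasts 24 h after compound addition, analysed for signal gain with DMSO as baseline; overt toxicity read from SRB staining of parallel cultures at the same time.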

[8] = read-out: Collagen III, COL3A1 (gene 1281); test: BSK_MyoF_CollagenIII: BioMAP Diversity Plus: MyoF Assay for Collagen III Biomarker Activity (AID 2284239); conditions: primary human lung fibroblasts
Summary of the method: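 Multiplexed cell assay in lung fibroblasts, harvested at 24 h post-dose. Collagen III detected by ELISA, with positive-direction fitting relative to DMSO vehicle.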

[9] = read-out: Interleukin 17F (IL17F), IL17F (gene 112744); test: BSK_BT_xIL17F: BioMAP Diversity Plus: BT Assay for Interleukin 17F (IL17F) Biomarker Activity (AID 2284243); conditions: primary human B cells with PBMC
Summary of the method: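 Luminex readout of IL-17F secretion, 24 h; cells: human B cells with PBMC; positive-direction analysis, DMSO control.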

[10] = read-out: Actin alpha 1 (ACTA1), ACTA1 (gene 58); test: BSK_MyoF_ACTA1: BioMAP Diversity Plus: MyoF Assay for Actin alpha 1 (ACTA1) Biomarker Activity (AID 2284244); conditions: primary human lung fibroblasts
Summary of the method: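 Cells were exposed to chemical for 24 h before a-SMA levels were quantified by ELISA in human lung fibroblasts. Increases were fitted against DMSO as negative control; parallel SRB staining (0.1% after 10% TCA fixation, 560 nm) assessed cytotoxicity.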

[11] = read-out: Interleukin 2 (IL2), IL2 (gene 3558); test: BSK_BT_xIL2: BioMAP Diversity Plus: BT Assay for Interleukin 2 (IL2) Biomarker Activity (AID 2284245); conditions: primary human B cells with PBMC
Summary of the method: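 The BT system combines human B cells with peripheral blood mononuclear cells. Twenty-four hours after chemical dosing, secreted IL-2 was measured with xMAP bead technology, and responses were analyzed as increases over DMSO controls.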

[12] = read-out: Basic fibroblast growth factor (bFGF), FGF2 (gene 2247); test: BSK_MyoF_bFGF: BioMAP Diversity Plus: MyoF Assay for Basic fibroblast growth factor (bFGF) Biomarker Activity (AID 2284246); conditions: primary human lung fibroblasts
Summary of the method: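 Chemicals are added to human lung fibroblast cultures and incubated 24 h. bFGF is then measured by ELISA, while parallel cultures receive SRB staining for total protein as a cytotoxicity check. Data are fitted upward against DMSO.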

[13] = read-out: Collagen IV, COL4A1 (gene 1282); test: BSK_MyoF_CollagenIV: BioMAP Diversity Plus: MyoF Assay for Collagen IV Biomarker Activity (AID 2284247); conditions: primary human lung fibroblasts
Summary of the method: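 Human lung fibroblast system, 24 h chemical exposure. Endpoint: Collagen IV by ELISA, upward fit vs DMSO.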

[14] = read-out: Plasminogen activator inhibitor-1 (PAI1), SERPINE1 (gene 5054); test: BSK_MyoF_PAI1: BioMAP Diversity Plus: MyoF Assay for Plasminogen activator inhibitor-1 (PAI1) Biomarker Activity (AID 2284256); conditions: primary human lung fibroblasts;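 for outcome: PAI-1 protein level measured by ELISA in fibroblast cultures; PAI-1 read 24 h after compound addition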
Summary of the method: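 In this multiplexed primary-cell system, fibroblasts from human lung received compound for 24 h before ELISA detection of PAI-1; overt toxicity was checked by SRB (0.1%, TCA-fixed, 560 nm) in parallel wells.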

[15] = read-out: Interleukin-8 (IL8), CXCL8 (gene 3576); test: BSK_MyoF_IL8: BioMAP Diversity Plus: MyoF Assay for Interleukin-8 (IL8) Biomarker Activity (AID 2284261); conditions: primary human lung fibroblasts
Summary of the method: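 DMSO-normalised, upward-fitted IL-8 ELISA signal; human lung fibroblasts, 24 h chemical treatment.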

[16] = read-out: Decorin, DCN (gene 1634); test: BSK_MyoF_Decorin: BioMAP Diversity Plus: MyoF Assay for Decorin Biomarker Activity (AID 2284265); conditions: primary human lung fibroblasts
Summary of the method: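 In this multiplexed fibroblast system, secreted or surface decorin is detected by ELISA one day after dosing, with increases scored against the DMSO vehicle.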

[17] = BSK_MyoF_SRB: Viability Assessment in the BioMAP Diversity Plus: MyoF Assay (AID 2284267); conditions: primary human lung fibroblasts;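 note: total protein by SRB absorbance in parallel cultures as cytotoxicity measure; cells assessed 24 h after compound addition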
Summary of the method: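 Confluent human lung fibroblasts were exposed to test chemicals for 24 h. Parallel wells were then fixed in 10% TCA, stained with 0.1% sulforhodamine B and measured at 560 nm. DMSO served as baseline for curve fitting.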

[18] = read-out: Matrix Metallopeptidase 1 (MMP1), MMP1 (gene 4312); test: BSK_MyoF_MMP1: BioMAP Diversity Plus: MyoF Assay for Matrix Metallopeptidase 1 (MMP1) Biomarker Activity (AID 2284268); conditions: primary human lung fibroblasts
Summary of the method: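 Fibroblasts from human lung receive compound for 24 h before ELISA quantitation of MMP1. DMSO serves as baseline, and the endpoint is fitted for signal gain.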

[19] = read-out: TIMP metallopeptidase inhibitor 1 (TIMP1), TIMP1 (gene 7076); test: BSK_MyoF_TIMP1: BioMAP Diversity Plus: MyoF Assay for TIMP metallopeptidase inhibitor 1 (TIMP1) Biomarker Activity (AID 2284269); conditions: primary human lung fibroblasts
Summary of the method: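 TIMP-1 levels were determined by ELISA in human lung fibroblasts treated for 24 h. DMSO served as negative control and baseline for upward curve fitting.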

[20] = CCTE_Mundy_HCI_Cortical_Synap_Neur_Matur_NeuronCount: CCTE's Synaptogenesis and Neurite Maturation Assay in rat cortical cells for Neuron Count, Mundy Lab (AID 2284242; active = hit-call score of the fitted dose curve at least 0.9, where 1 is the maximum;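 for AC50: neuron number from Hoechst nuclei and MAP2 staining by high-content imaging; hits reduce neuron count versus DMSO baseline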)
Summary of the method: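 Cortical cells from rat are plated, treated with AraC at DIV 5, and exposed to test chemicals with a media change at DIV 7. At DIV 12 they are fixed and immunostained (MAP2, synaptophysin), and imaged neuron counts are compared against DMSO controls.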

Structure (SMILES): CSC(=O)c1cccc2nnsc12
- outcome [1]: inactive
- outcome [2]: inactive
- outcome [3]: inactive
- outcome [4]: inactive
- outcome [5]: inactive
- outcome [6]: inactive

Structure (SMILES): N#CSCSc1nc2ccccc2s1
- AC50 [7]: 5.73 µM (active)
- AC50 [8]: 5.71 µM (active)
- AC50 [9]: 4.93 µM (active)
- AC50 [10]: 4.21 µM (active)
- AC50 [11]: 5.16 µM (active)
- AC50 [12]: 10.6 µM (active)
- AC50 [13]: 6.4 µM (active)
- AC50 [14]: 7.79 µM (active)
- AC50 [15]: 11.2 µM (active)
- AC50 [16]: 5.27 µM (active)
- AC50 [17]: 5.55 µM (active)
- AC50 [18]: 3.63 µM (active)
- AC50 [19]: 11.4 µM (active)

Structure (SMILES): CCCN(CCC)C(=O)SCC
- outcome [2]: inactive
- outcome [3]: inactive
- outcome [4]: inactive
- outcome [5]: inactive
- outcome [6]: inactive

Structure (SMILES): CCN(CC)C(=O)c1cccc(C)c1
- outcome [1]: inactive
- outcome [2]: inactive
- outcome [3]: inactive
- outcome [20]: inactive
- outcome [4]: inactive
- outcome [5]: inactive
- outcome [6]: inactive

Structure (SMILES): S=C([S-])NCCNC(=S)[S-].[Mn+2]
- outcome [2]: inactive
- outcome [20]: inactive
- outcome [4]: inactive
- outcome [5]: inactive
- outcome [6]: inactive

Structure (SMILES): COCCO
- outcome [7]: inactive
- outcome [8]: inactive
- outcome [9]: inactive
- outcome [10]: inactive
- outcome [11]: inactive
- outcome [12]: inactive
- outcome [13]: inactive
- outcome [14]: inactive
- outcome [15]: inactive
- outcome [16]: inactive
- outcome [17]: inactive
- outcome [18]: inactive
- outcome [19]: inactive

Structure (SMILES): CC(C)(c1ccc(O)cc1)c1ccc(O)cc1
- outcome [20]: inactive
- outcome [4]: inactive
- outcome [5]: inactive
- outcome [6]: inactive

Structure (SMILES): Cc1nn(C)c(Oc2ccccc2)c1C=NOCc1ccc(C(=O)OC(C)(C)C)cc1
- AC50 [1]: 0.014 µM (active)
- AC50 [2]: 8.5 µM (active)
- AC50 [20]: 0.00225 µM (active)
- AC50 [4]: 12.5 µM (active)
- AC50 [5]: 5.23 µM (active)
- AC50 [6]: 2.48 µM (active)

Structure (SMILES): O=C(O)c1ccccc1
- outcome [1]: inactive
- outcome [2]: inactive
- outcome [3]: inactive
- outcome [4]: inactive
- outcome [5]: inactive
- outcome [6]: inactive

Structure (SMILES): CC1(C)C(C=C(Cl)Cl)C1C(=O)OCc1cccc(Oc2ccccc2)c1 (centres undefined)
- AC50 [1]: 84.5 µM (active)
- outcome [2]: inactive
- outcome [3]: inactive
- AC50 [20]: 5.69 µM (active)

Structure (SMILES): CCC(C)OC(=O)N1CCCCC1CCO (centres undefined)
- outcome [7]: inactive
- outcome [8]: inactive
- outcome [9]: inactive
- outcome [10]: inactive
- outcome [11]: inactive
- outcome [12]: inactive
- outcome [13]: inactive
- outcome [14]: inactive
- outcome [15]: inactive
- outcome [16]: inactive
- outcome [17]: inactive
- outcome [18]: inactive
- outcome [19]: inactive

Structure (SMILES): C#CCOC(=O)[C@@H](C)Oc1ccc(Oc2ncc(Cl)cc2F)cc1
- outcome [1]: inactive
- outcome [2]: inactive
- outcome [3]: inactive
- outcome [20]: inactive
- outcome [4]: inactive
- outcome [5]: inactive
- outcome [6]: inactive

Structure (SMILES): S=C(S)NCCNC(=S)S.[Mn+2].[S-]C([S-])=NCCN=C([S-])[S-].[Zn+2]
- outcome [1]: inactive
- outcome [2]: inactive
- outcome [4]: inactive
- outcome [5]: inactive
- outcome [6]: inactive
